Test results reported in PubChem BioAssay AID1542 (National Center for Advancing Translational Sciences (NCATS), 2009).
Inconclusive results are not listed. Activity calls are given as the source filed them. The call rests on the fitted dose curve; in most records, active means well fitted curve in the direction sought with a large enough effect; inconclusive means small, poorly fitted or top-dose-only effect, or effect the other way, or another doubt; inactive means no such curve, though single readings can be large or run the other way.

Target: Pyruvate kinase PKM (Homo sapiens) (UniProt P14618)
Sequence (P14618 whole entry, looked up, canonical isoform): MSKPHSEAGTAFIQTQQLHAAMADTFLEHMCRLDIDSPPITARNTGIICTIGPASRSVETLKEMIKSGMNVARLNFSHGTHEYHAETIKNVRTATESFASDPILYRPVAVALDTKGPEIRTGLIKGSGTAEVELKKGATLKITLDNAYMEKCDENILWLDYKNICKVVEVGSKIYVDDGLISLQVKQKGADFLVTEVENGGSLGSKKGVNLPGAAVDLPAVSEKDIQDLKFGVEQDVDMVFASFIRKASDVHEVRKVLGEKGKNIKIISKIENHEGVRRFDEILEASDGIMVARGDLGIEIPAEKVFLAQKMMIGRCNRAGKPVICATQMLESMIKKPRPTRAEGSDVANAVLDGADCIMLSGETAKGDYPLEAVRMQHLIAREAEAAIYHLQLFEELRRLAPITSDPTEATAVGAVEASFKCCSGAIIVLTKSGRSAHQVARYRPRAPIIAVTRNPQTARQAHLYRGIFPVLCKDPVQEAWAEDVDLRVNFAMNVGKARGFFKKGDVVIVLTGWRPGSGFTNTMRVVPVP
Assay: Secondary assay for Activators of Human Pyruvate Kinase M1 isoform
Conditions: purified hPK-M1, LDH-coupled NADH fluorescence kinetic; series mostly up to 57.5 µM
Description: Confirmatory assay NIH Chemical Genomics Center [NCGC] Matthew G. Vander Heiden, M.D., Ph.D. [Harvard Medical School, 77 Avenue Louis Pasteur, Boston, MA 02115] NCGC Assay Overview: Human pyruvate kinase […] (hPK-M1)enzyme was supplied as a highly purified (>95% pure) preparation from Harvard Medical School and a secondary assay was used to evaluate compounds. This assay couples the formation of pyruvate from hPK-R using lactate dehydrogenase (LDH) and NADH. The depletion of NADH is followed in a fluorescent-based kinetic assay that follows the formation of pyruvate to lactate, as catalyzed LDH. Pyruvate kinase substrates, PEP and ADP, were present in the assay at 0.1 mM and 4 mM respectively. In this kinetic assay initial rates were determined by following the fluorescence of NADH depletion.
NCGC Assay Protocol Summary: Three uL of substrate mix (final concentration, 50 mM Tris-Cl pH 8.0, 200 mM KCl, 15 mM MgCl2, 0.1 mM PEP, 4.0 mM ADP, and 0.2 mM NADH) was dispensed into black-solid 1536 well plates. 23 nL of compounds were delivered by a pin tool and 1 uL of enzyme mix (final concentrations, 10 nM hPK-M1 and 1 uM of LDH) was added. Plates were immediately placed in ViewLux (Perkin Elmer) and NADH fluorescence was determined at 30 second exposure intervals for between 3 and 6 minutes. Data were normalized to the uninhibited controls.

outcome, inactive:
Cc1cc2c(s1)c1cnn(Cc3ccc(C(F)(F)F)cc3F)c(=O)c1n2C
O=S(=O)(c1ccc2c(c1)OCCO2)N1CCN(S(=O)(=O)c2ccc3nc(Cl)c(Cl)nc3c2)CC1
Cn1c2cc(C(=O)O)sc2c2cnn(Cc3ccccc3F)c(=O)c21
O=S(=O)(NC1CCC(NS(=O)(=O)c2c(F)cccc2F)CC1)c1ccc2c(c1)OCCO2 (stereo not given)
Cc1cc2c(s1)c1cnn(Cc3cccc(Cn4ncc5c6sc(C)cc6n(C)c5c4=O)c3F)c(=O)c1n2C
CC(C)c1cc2c(s1)c1cnn(Cc3ccccc3F)c(=O)c1n2C
COC/C=C/c1cc(F)c(S(=O)(=O)N2CCN(S(=O)(=O)c3ccc4c(c3)OCCO4)CC2)cc1F
O=S(=O)(c1ccc2c(c1)OCCO2)N1CCN(S(=O)(=O)c2cc(F)c(Br)cc2F)CC1
C[C@@H]1CN(S(=O)(=O)c2c(F)cccc2F)CCN1S(=O)(=O)c1ccc2c(c1)OCCO2
O=S(=O)(c1ccc2c(c1)OCCO2)N1CCN(S(=O)(=O)c2c(F)cccc2F)CC1
O=S(=O)(NC1CCN(S(=O)(=O)c2ccc3c(c2)OCCO3)CC1)c1c(F)cccc1F
O=S(=O)(c1ccc2c(c1)OCCO2)N1CCN(S(=O)(=O)c2ccc3c(c2)OCCO3)CC1
O=C(c1c(F)cccc1F)N1CCN(S(=O)(=O)c2ccc3c(c2)OCCO3)CC1
Cc1cc2c(s1)c1cnn(Cc3ccc(Cl)cc3)c(=O)c1n2C
O=C(O)c1cc(F)c(S(=O)(=O)N2CCN(S(=O)(=O)c3ccc4c(c3)OCCO4)CC2)cc1F
CCOC(=O)/C=C/c1cc(F)c(S(=O)(=O)N2CCN(S(=O)(=O)c3ccc4c(c3)OCCO4)CC2)cc1F
O=S(=O)(c1c(F)cccc1F)C1CCN(S(=O)(=O)c2ccc3c(c2)OCCO3)CC1
C=Cc1cc2c(s1)c1cnn(Cc3ccccc3F)c(=O)c1n2C
Cc1cc2c(s1)c1cnn(Cc3ccccc3F)c(=O)c1n2Cc1ccccc1F
CS(=O)(=O)Nc1cccc(-c2cc(F)c(S(=O)(=O)N3CCN(S(=O)(=O)c4ccc5c(c4)OCCO5)CC3)cc2F)c1
C=Cc1cc(F)c(S(=O)(=O)N2CCN(S(=O)(=O)c3ccc4c(c3)OCCO4)CC2)cc1F
O=S(=O)(c1ccc2c(c1)OCCCO2)N1CCN(S(=O)(=O)c2c(F)cccc2F)CC1
COC(=O)c1cc(F)c(S(=O)(=O)N2CCN(S(=O)(=O)c3ccc4c(c3)OCCO4)CC2)cc1F
O=S(=O)(c1ccc2c(c1)OCCO2)N1CCN(S(=O)(=O)c2ccccn2)CC1
O=C(N1CCc2ccc(S(=O)(=O)N3CCN(S(=O)(=O)c4ccc5c(c4)OCCO5)CC3)cc2C1)C(F)(F)F
Cc1cc2c(s1)c1cnn(Cc3ccc(F)cc3)c(=O)c1n2C
O=c1[nH]c2ccc(S(=O)(=O)N3CCN(S(=O)(=O)c4c(F)cccc4F)CC3)cc2[nH]c1=O
O=C(O)CCc1cc(F)c(S(=O)(=O)N2CCN(S(=O)(=O)c3ccc4c(c3)OCCO4)CC2)cc1F
O=C1CN(S(=O)(=O)c2c(F)cccc2F)CCN1S(=O)(=O)c1ccc2c(c1)OCCO2
O=S(=O)(c1ccc2nc(Cl)c(Cl)nc2c1)N1CCN(S(=O)(=O)c2c(F)cccc2F)CC1
COc1ccc(S(=O)(=O)N2CCN(S(=O)(=O)c3ccc4c(c3)OCCO4)CC2)cc1
COc1ccc(S(=O)(=O)N2CCN(S(=O)(=O)c3c(F)cccc3F)CC2)cc1
Cc1cc2c(s1)c1cnn(Cc3ccccc3F)c(=O)c1n2C
CCOC(=O)CCc1cc(F)c(S(=O)(=O)N2CCN(S(=O)(=O)c3ccc4c(c3)OCCO4)CC2)cc1F
O=C(O)Cc1cc(F)c(S(=O)(=O)N2CCN(S(=O)(=O)c3ccc4c(c3)OCCO4)CC2)cc1F
C[C@H]1CN(S(=O)(=O)c2ccc3c(c2)OCCO3)CCN1S(=O)(=O)c1c(F)cccc1F
Cn1c2cc(S(C)(=O)=O)sc2c2cnn(Cc3ccccc3F)c(=O)c21
O=C(O)/C=C/c1cc(F)c(S(=O)(=O)N2CCN(S(=O)(=O)c3ccc4c(c3)OCCO4)CC2)cc1F
Cc1cc2c(s1)c1cnn(Cc3c(F)cccc3Cl)c(=O)c1n2C
Cc1cc2c(s1)c1cnn(Cc3cccc(F)c3)c(=O)c1n2C
